According to PubChem BioAssay (Tox21):
Inconclusive results are not listed. Activity calls are given as the source filed them. Unless noted, calls follow the shape of the dose curve; as a rule, active = well fitted curve in the direction sought with a large enough effect in the repeat runs; inconclusive = weak or mixed curves; inactive = no such curve, though single readings can be large; an effect the other way counts as inactive or inconclusive.

Legend:
[1] = biological target: Luciferin 4-monooxygenase (Photinus pyralis) (UniProt P08659); experiment: qHTS assay to identify small molecule inhibitors of firefly luciferase (AID 1224835); also: nearly all actives have a fitted effect of over 25% in size; also: potency is read from the fitted curve at half-maximal effect
Luciferin 4-monooxygenase (Photinus pyralis), sequence (P08659 whole entry, looked up): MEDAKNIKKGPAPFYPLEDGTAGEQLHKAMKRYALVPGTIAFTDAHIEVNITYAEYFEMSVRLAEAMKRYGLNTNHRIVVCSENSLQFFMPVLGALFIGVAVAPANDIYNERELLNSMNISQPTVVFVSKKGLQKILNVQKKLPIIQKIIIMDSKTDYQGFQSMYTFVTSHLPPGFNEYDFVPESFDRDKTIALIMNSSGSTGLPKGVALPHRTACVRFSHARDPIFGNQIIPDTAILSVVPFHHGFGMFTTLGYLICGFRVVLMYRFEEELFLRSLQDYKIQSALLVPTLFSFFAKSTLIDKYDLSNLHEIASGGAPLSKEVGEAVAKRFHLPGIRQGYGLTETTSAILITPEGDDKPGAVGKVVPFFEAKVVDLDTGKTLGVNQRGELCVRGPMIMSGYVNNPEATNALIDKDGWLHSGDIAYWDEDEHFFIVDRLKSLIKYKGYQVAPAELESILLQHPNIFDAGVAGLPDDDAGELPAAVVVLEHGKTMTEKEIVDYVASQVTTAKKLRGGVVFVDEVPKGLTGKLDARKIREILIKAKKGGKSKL
Outline: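 Quantitative HTS format; KM concentrations of both substrates. Purified P. pyralis FLuc activity quantified from luminescence images.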

[2] = qHTS assay to identify small molecule agonists of the constitutive androstane receptor (CAR) signaling pathway - cell viability counter screen (AID 1224836); also: nearly all actives have a fitted effect of over 45% in size; also: potency is read from the fitted curve at half-maximal effect
Outline: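 Multiplexed viability check: HepG2-CYP2B6-hCAR cells, 15-point compound dosing, 0.75 uM PK11195 final, 23 h at 37 C, CellTiter-Fluor fluorescence.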

[3] = qHTS assay to identify small molecule antagonists of the constitutive androstane receptor (CAR) signaling pathway - cell viability counter screen (AID 1224837); also: nearly all actives have a fitted effect of over 45% in size; also: potency is read from the fitted curve at half-maximal effect
Outline: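 Counter screen run in HepG2-CYP2B6-hCAR cells: 4 hr settle, compound titration (15 concentrations) with 50 nM CITCO, 23 hr at 37 C/5% CO2, CellTiter-Fluor fluorescence.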

[4] = biological target: Nuclear receptor subfamily 1 group I member 3 (Homo sapiens) (UniProt Q14994); experiment: qHTS assay to identify small molecule antagonists of the constitutive androstane receptor (CAR) signaling pathway (AID 1224838);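 also: HepG2 cells stably expressing hCAR with CYP2B6 luciferase reporter stimulated by CITCO; nearly all actives have a fitted effect of over 40% in size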; also: potency is read from the fitted curve at half-maximal effect
Nuclear receptor subfamily 1 group I member 3 (Homo sapiens), sequence (Q14994 whole entry, looked up): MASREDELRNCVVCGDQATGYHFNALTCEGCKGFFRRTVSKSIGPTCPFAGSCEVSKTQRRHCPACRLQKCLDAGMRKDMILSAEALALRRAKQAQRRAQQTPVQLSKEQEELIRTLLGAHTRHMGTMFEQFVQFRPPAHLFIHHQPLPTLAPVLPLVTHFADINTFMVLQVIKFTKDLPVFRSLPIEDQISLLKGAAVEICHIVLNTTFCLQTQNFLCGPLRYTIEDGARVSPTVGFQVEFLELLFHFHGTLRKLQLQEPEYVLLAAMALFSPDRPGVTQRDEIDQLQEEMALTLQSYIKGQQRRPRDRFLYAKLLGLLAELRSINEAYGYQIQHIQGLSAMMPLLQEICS
Outline: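 Cell line: HepG2 double-stable for hCAR and CYP2B6-2.2kb reporter. Agonist: CITCO, 50 nM final. Compounds: 15 concentrations, 24 h, 37 C. Detection: ONE-Glo luminescence.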

[5] = biological target: Nuclear receptor subfamily 1 group I member 3 (Homo sapiens) (UniProt Q14994); experiment: qHTS assay to identify small molecule agonists of the constitutive androstane receptor (CAR) signaling pathway (AID 1224839); also: nearly all actives have a fitted effect of over 15% in size; also: potency is read from the fitted curve at half-maximal effect;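 as to activation: HepG2 cells stably carrying human CAR and a CYP2B6 luciferase reporter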
Outline: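 Using human hepatoma HepG2 cells engineered with hCAR and a CYP2B6-2.2kb reporter, 15-concentration compound series were incubated 24 h alongside PK11195 at 0.75 uM final, with luminescence quantified afterwards.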

[6] = qHTS assay to identify small molecule antagonists of the estrogen related receptor signaling pathway with the pleiotropic PPARgamma coactivator (PGC) from Tox21 10K library - cell viability counter screen (AID 1224840; active = well fitted cell-killing curve with a large enough effect in the repeat runs, not every such curve was filed as active; also: nearly all actives have a fitted effect of over 40% in size)
Outline: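 Following seeding of 2,000 PGC/ERR cells/well and 6 hours' incubation, test compounds were delivered in DMSO. The plates then sat 17.5 hours at 37 C before a fluorogenic live-cell protease reagent (CellTiter-Fluor) was read after 30 min.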

[7] = qHTS assay to identify small molecule agonists of the estrogen related receptor signaling pathway with the pleiotropic PPARgamma coactivator (PGC) from Tox21 10K library (AID 1224842); also: nearly all actives have a fitted effect of over 15% in size; also: potency is read from the fitted curve at half-maximal effect
Outline: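 PGC/ERR reporter cells (NTP line) were seeded 2,000 per well, rested 6 h at 37 C/5% CO2, then pin-dosed with compounds in DMSO for 18 h at 37 C; luciferase read by One-Glo luminescence after 30 min at room temperature.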

[8] = biological target: Thyrotropin receptor (Homo sapiens) (UniProt P16473); experiment: qHTS assay to identify small molecule agonists of the thyroid stimulating hormone receptor (TSHR) signaling pathway (AID 1224843; calls by dose curve; also: nearly all actives have a fitted effect of over 45% in size)
Thyrotropin receptor (Homo sapiens), sequence (P16473 whole entry, looked up): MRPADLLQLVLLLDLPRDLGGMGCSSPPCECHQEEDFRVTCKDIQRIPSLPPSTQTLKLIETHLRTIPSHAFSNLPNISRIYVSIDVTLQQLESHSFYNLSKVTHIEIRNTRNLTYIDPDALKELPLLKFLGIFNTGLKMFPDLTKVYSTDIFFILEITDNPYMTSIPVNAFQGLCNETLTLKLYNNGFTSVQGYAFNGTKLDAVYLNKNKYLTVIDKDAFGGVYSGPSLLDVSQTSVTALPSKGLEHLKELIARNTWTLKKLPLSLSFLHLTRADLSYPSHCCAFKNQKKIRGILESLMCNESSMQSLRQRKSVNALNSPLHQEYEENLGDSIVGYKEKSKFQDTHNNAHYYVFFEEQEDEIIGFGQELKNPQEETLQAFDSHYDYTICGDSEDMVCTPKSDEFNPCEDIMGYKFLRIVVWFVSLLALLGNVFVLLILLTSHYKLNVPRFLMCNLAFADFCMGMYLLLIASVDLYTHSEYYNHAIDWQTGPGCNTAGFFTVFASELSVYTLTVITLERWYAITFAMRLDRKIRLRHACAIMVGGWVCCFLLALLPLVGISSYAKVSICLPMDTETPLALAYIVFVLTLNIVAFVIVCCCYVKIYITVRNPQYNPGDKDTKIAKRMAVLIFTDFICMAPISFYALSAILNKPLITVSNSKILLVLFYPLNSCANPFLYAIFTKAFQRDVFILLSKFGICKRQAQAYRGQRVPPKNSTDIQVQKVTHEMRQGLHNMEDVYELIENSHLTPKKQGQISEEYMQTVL
Outline: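 TSHR-expressing HEK293 cells (800 per well) were exposed to compounds for 30 min at room temperature. cAMP was then detected by HTRF competition with cAMP-d2 and anti-cAMP cryptate, read after 1 h at room temperature. Fifteen concentrations, triplicate.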

[9] = qHTS assay to identify small molecule agonists of the hypoxia (HIF-1) signaling pathway - cell viability counter screen (AID 1224844; calls by dose curve; also: nearly all actives have a fitted effect of over 50% in size; also: potency is read from the fitted curve at half-maximal effect)
Outline: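 Cells (HRE-bla ME-180, 2,000 per well) sat 5 hrs at 37C, got compound for 17 hrs, were read for CCF4-AM FRET, and were finally lysed with CellTiter-Glo for a 30 min room-temperature luminescence read.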

[10] = qHTS assay to identify small molecule agonists of H2AX (AID 1224845; active = well fitted activation curve with a large enough effect in the signal ratio in the repeat runs, not every such curve was filed as active; the % refers to the signal ratio)
Outline: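 Wild-type CHO-K1 cells plated overnight, then exposed 3 hr at 37C to compounds at 15 concentrations (0.76% DMSO). Lysed, then HTRF anti-pH2AX(S139)-cryptate/anti-H2AX-d2 detection after 24 hr at room temperature; emissions 665 and 620 nm.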

[11] = qHTS assay to identify small molecule agonists of the hypoxia (HIF-1) signaling pathway (AID 1224846; active = well fitted activation curve with a large enough effect in the signal ratio in the repeat runs, not every such curve was filed as active; the % refers to the signal ratio)
Outline: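 A low-serum medium (0.5% dialyzed FBS) holding 2,000 HRE-bla ME-180 cells per well is preincubated for 5 hrs, dosed with compounds by pintool, and kept a further 17 hrs at 37C, 5% CO2 before CCF4-AM FRET detection of beta-lactamase.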

[12] = qHTS assay to identify small molecule agonists of H2AX - cell viability counter screen (AID 1224847; calls by dose curve; also: top concentration of the series differs between compounds; nearly all actives have a fitted effect of over 30% in size)
Outline: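 After overnight plating of 1000 CHO-K1 cells per well, a 15-concentration compound series was applied for 3 hr at 37C. Luminescence from CellTiter-Glo, read following 30 min at room temperature, reflected cell viability.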

[13] = qHTS assay to identify small molecule agonists of the estrogen related receptor (ERR) signaling pathway from Tox21 library (AID 1224849; calls by dose curve; also: nearly all actives have a fitted effect of over 15% in size); details: ERR reporter cell line, ONE-Glo luciferase, 18 h; at 92.4 µM (top of the series) unless noted
Outline: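 Screening used an NTP-provided ERR luciferase cell line. Compounds in DMSO were added 6 h after seeding and left 18 h at 37 C before a 30 min ONE-Glo step and luminescence reading.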

[14] = qHTS RealTime-Glo MT Cell Viability Assay in HepG2 cells - 24 hour (AID 1224867); also: nearly all actives have a fitted effect of over 50% in size; also: potency is read from the fitted curve at half-maximal effect
Outline: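 HepG2 suspension premixed with RealTime-Glo reagents is plated at 600 cells per well and left 5 h at 37 C/5% CO2. Compounds in DMSO then go in, and bioluminescence reflecting viable cell number is recorded over 40 h.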

[15] = qHTS RealTime-Glo MT Cell Viability Assay in HEK293 cells - 32 hour (AID 1224868); also: nearly all actives have a fitted effect of over 50% in size; also: potency is read from the fitted curve at half-maximal effect; as to activity change, negative = cytotoxic: top concentration of the series differs between compounds
Outline: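 Reads taken at 0, 8, 16, 24, 32 and 40 h from the same wells. HEK293 cells (600/well) carried RealTime-Glo reagents from seeding, with compound added after a 5 h settle at 37 C.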

[16] = A CellTox Green Cytotoxicity Assay to monitor cytotoxicity in HEK293 cells - 0 hour (AID 1224869); also: nearly all actives have a fitted effect of over 50% in size
Outline: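 Fluorescence intensity, read at 0, 8, 16, 24, 32 and 40 h of compound treatment, reflected dye binding to DNA of dead HEK293 cells; compounds (23 nL, DMSO) were added 5 h after plating cells with reagent.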

[17] = qHTS RealTime-Glo MT Cell Viability Assay in HepG2 cells - 40 hour (AID 1224870); also: nearly all actives have a fitted effect of over 50% in size; also: potency is read from the fitted curve at half-maximal effect
Outline: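 HepG2 cells mixed with RealTime-Glo MT reagents (NanoLuc plus cell-permeant prosubstrate) were seeded at 600 cells/well, incubated 5 h at 37 C/5% CO2, then pinned with compounds in DMSO; nonlytic luminescence tracked viability during 40 h treatment.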

[18] = qHTS assay to identify small molecule antagonists of the estrogen related receptor signaling pathway with the pleiotropic PPARgamma coactivator (PGC) from Tox21 10K library (AID 1224841; call rule not given here; also: potency is read from the fitted curve at half-maximal effect)
Outline: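 qHTS antagonist format: PGC/ERR cells, 2k/well, compound in DMSO by pin transfer after 6 h attachment, 18 h treatment at 37 C, One-Glo luminescence read at 30 min.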

[19] = qHTS assay to identify small molecule antagonists of the estrogen related receptor (ERR) signaling pathway from Tox21 library (AID 1224848); also: nearly all actives have a fitted effect of over 50% in size; also: potency is read from the fitted curve at half-maximal effect
Outline: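 Cells: ERR line, 2,000/well; 6 h preincubation 37 C/5% CO2. Cpd in DMSO via pin tool; 18 h, 37 C. ONE-Glo, 30 min RT, luminescence.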

[20] = qHTS assay to identify small molecule antagonists of the estrogen related receptor (ERR) signaling pathway from Tox21 library - cell viability counter screen (AID 1224834); also: nearly all actives have a fitted effect of over 30% in size
Outline: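 After 17.5 h of compound exposure at 37 C, ERR cells are incubated with CellTiter-Fluor for 30 min and fluorescence intensity serves as the viability measure.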
% is scaled to controls: 0 for no effect and ±100 for the full control effect.

Cc1cc(O)c2c(O)c3c(O)cccc3cc2c1
inactive: Potency [1] | Potency [2] | Potency [3] | Potency [4] | Potency [6] | Potency [7] | Potency [8] | Potency [9] | Potency [10] | outcome [11] | Potency [12] | activity change, positive = activation [13] -25.3% [at 42.5 µM] | Potency [14] | Potency [15] | Potency [16] | Potency [17]
active: Potency [5] 29.8 µM

Oc1cc(O)c(Cl)cc1Cl
inactive: Potency [1] | Potency [2] | Potency [3] | Potency [4] | Potency [5] | Potency [6] | Potency [18] | Potency [7] | Potency [8] | Potency [9] | outcome [11] | Potency [12] | Potency [19] | activity change, positive = activation [13] -14.1% | Potency [14] | Potency [15] | Potency [16] | Potency [17]

O=c1[nH]c2ccc(S(=O)CCN3CCC(Cc4ccc(F)cc4)CC3)cc2o1 (configuration not stated)
inactive: Potency [1] | Potency [2] | Potency [3] | Potency [4] | Potency [5] | Potency [6] | Potency [18] | Potency [7] | Potency [8] | Potency [9] | Potency [10] | outcome [11] | activity change, positive = activation [13] -29.7% | Potency [14] | Potency [16] | Potency [17]

O=C(OCCOCCO)c1ccccc1Nc1cccc(C(F)(F)F)c1
inactive: Potency [1] | Potency [2] | Potency [3] | Potency [4] | Potency [5] | Potency [8] | Potency [9] | Potency [10] | outcome [11] | Potency [14] | Potency [17]

CCCC(=O)O[C@]1(C(=O)COC(=O)CC)CC[C@H]2[C@@H]3CCC4=CC(=O)CC[C@]4(C)[C@H]3[C@@H](O)C[C@@]21C
inactive: activity change, negative = inhibition [1] 4.64% [at 23.6 µM] | viability change, negative = cytotoxic [2] 10.6% [at 19 µM] | activity change, negative = cytotoxicity [3] 6.46% [at 19 µM] | activity, negative = inhibition [4] 2.05% [at 19 µM] | activation [5] -0.514% [at 19 µM] | viability change, negative = cytotoxic [6] -4.48% [at 19 µM] | activation [8] -3.04% [at 19 µM] | activity change, negative = cytotoxicity [9] -1.64% [at 15.8 µM] | activation (H2AX phosphorylation) [10] -1.56% [at 31.6 µM] | activation [11] -2.77% [at 15.8 µM] | activity change, negative = cytotoxicity [12] 1.02% [at 31.6 µM] | activity change, negative = cytotoxicity [14] 1.66% [at 15.8 µM] | activity change, negative = cytotoxic [15] -2.43% [at 15.8 µM] | cytotoxicity [16] -7.53% [at 15.8 µM] | activity change, negative = cytotoxic [17] -0.605% [at 15.8 µM]

C(=C\c1ccccc1)/CN1CCN(C(c2ccccc2)c2ccccc2)CC1
inactive: Potency [20] | Potency [3] | Potency [5] | Potency [6] | Potency [8] | Potency [9] | Potency [14] | Potency [16] | Potency [17]

CO[C@@]12[C@H](COC(N)=O)C3=C(C(=O)C(C)=C(N)C3=O)N1C[C@@H]1N[C@@H]12
inactive: Potency [1] | Potency [5] | Potency [7] | Potency [12] | activity change, positive = activation [13] -55.2% [at 42.5 µM] | Potency [16]
active: Potency [2] 9.44 µM | Potency [3] 9.44 µM | Potency [4] 0.75 µM | Potency [18] 23.7 µM | Potency [9] 9.52 µM | Potency [19] 8.41 µM | Potency [14] 6.01 µM | Potency [15] 0.848 µM | Potency [17] 5.35 µM

CN1Cc2cc(C(=O)N3CCC(C4CCNCC4)CC3)ccc2N[C@@H](CC(=O)O)C1=O
inactive: Potency [1] | Potency [2] | Potency [3] | Potency [4] | Potency [5] | Potency [7] | Potency [8] | Potency [9] | Potency [10] | outcome [11] | Potency [12] | Potency [19] | activity change, positive = activation [13] 7.88% [at 42.5 µM] | Potency [14] | Potency [15] | Potency [16] | Potency [17]

Oc1ccc(Nc2ccccc2)cc1
active: Potency [19] 24.3 µM | Potency [15] 21.9 µM
inactive: Potency [1] | Potency [2] | Potency [3] | Potency [4] | Potency [18] | Potency [7] | Potency [8] | outcome [11] | Potency [12] | activity change, positive = activation [13] -35.9% | Potency [16] | Potency [17]

CCc1c2c(nc3ccc(OC(=O)N4CCC(N5CCCCC5)CC4)cc13)-c1cc3c(c(=O)n1C2)COC(=O)[C@]3(O)CC
inactive: Potency [1] | Potency [2] | Potency [3] | Potency [5] | Potency [6] | Potency [8] | outcome [11] | Potency [12] | Potency [14] | Potency [16] | Potency [17]
active: Potency [4] 2.98 µM | Potency [15] 2.68 µM

O=C(N[C@@H](c1ccccc1)[C@@H]1CCCCN1)c1cccc(C(F)(F)F)c1Cl
inactive: Potency [1] | Potency [5] | Potency [7] | Potency [8] | Potency [9] | outcome [11] | activity change, positive = activation [13] -38.1% | Potency [16]
active: Potency [2] 61.1 µM | Potency [3] 61.1 µM | Potency [19] 30.6 µM | Potency [14] 43.6 µM | Potency [15] 24.5 µM | Potency [17] 43.6 µM

O=C(Nc1ccccc1)Nc1ccccc1
active: Potency [1] 6.36 µM | Potency [5] 4.88 µM | Potency [7] 10.9 µM | activity change, positive = activation [13] 28.3%
inactive: Potency [2] | Potency [3] | Potency [6] | Potency [18] | Potency [9] | outcome [11] | Potency [19] | Potency [14] | Potency [17]
